Test results: PubChem BioAssay (NCI)
About 79,000 compounds went through this panel and 15% of them were active in at least one assay; those are over-represented in the sample as a whole. Unmarked numbers belong to inactive results. The source made the active and inactive calls. No stated cut-off is given here; in the data, active means growth inhibition above about 70%; inactive means the rest. Where a SMILES comes first, the peptide text is derived from it. [ ]: non-standard residue; d: D form. The star is where a group is joined. ξ: configuration not given here. ξF = NC(Cc1ccccc1)C(=O)O; Cbz = O=C(OCc1ccccc1)*; Aib = CC(C)(N)C(=O)O

How the values were obtained:
[1] = NCI Yeast Anticancer Drug Screen. Data for the rad50 strain (AID 155);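 further: 0% = growth of vehicle-only cultures of the same strain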; details: S. cerevisiae rad50 strain growth inhibition; at 50.0 µM; stronger effect = higher value
Procedure, shortened: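 Yeast carrying a defined DNA repair defect were exposed to test compounds, and growth was compared with vehicle-treated controls to give percent inhibition.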

[2] = NCI Yeast Anticancer Drug Screen. Data for the mec2-1 strain (AID 157); details: S. cerevisiae mec2-1 strain, at 50.0 µM, stronger effect = higher value
Procedure, shortened: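 Vehicle-treated cultures served as reference for growth inhibition of compound-exposed mec2-1 yeast.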

[3] = NCI Yeast Anticancer Drug Screen. Data for the sgs1 mgt1 strain (AID 161);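 further: 0% = growth of cultures given vehicle only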; details: S. cerevisiae sgs1 mgt1 strain, at 50.0 µM, stronger effect = higher value
Procedure, shortened: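 Test agents were incubated with a DNA-repair-mutant yeast strain. Growth was then read and compared against vehicle-treated controls.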

[4] = NCI Yeast Anticancer Drug Screen. Data for the cln2 rad14 strain (AID 165);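 further: 0% = growth equal to vehicle treated cultures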; details: S. cerevisiae cln2 rad14 strain, at 50.0 µM, stronger effect = higher value
Procedure, shortened: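 Each compound was tested on cln2 rad14 yeast. Inhibition of growth was calculated against vehicle-exposed controls.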

[5] = NCI Yeast Anticancer Drug Screen. Data for the bub3 strain (AID 167); details: S. cerevisiae bub3 mutant strain, at 50.0 µM, stronger effect = higher value
Procedure, shortened: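 Compounds were applied to a genetically altered yeast strain carrying a cell-cycle control defect. Growth inhibition was scored against vehicle-treated controls.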

[6] = NCI Yeast Anticancer Drug Screen. Data for the mlh1 rad18 strain (AID 175); details: S. cerevisiae mlh1 rad18 strain growth inhibition; at 50.0 µM; stronger effect = higher value
Procedure, shortened: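 Vehicle-treated cultures served as the reference for growth inhibition in a yeast strain carrying DNA damage repair alterations exposed to each compound.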

| Structure (SMILES) | growth inhibition [1] [%] | growth inhibition [2] | growth inhibition [3] | growth inhibition [4] | growth inhibition [5] [%] | growth inhibition [6] |
| --- | --- | --- | --- | --- | --- | --- |
| CC(C)(NC(=O)OCc1ccccc1)C(=O)NC(Cc1ccccc1)C(=O)O (stereo unspecified) (Cbz-[Aib]-[ξF]-OH) | -26.6 | -61% | -5.7% | 19.8% | 11.2 | -11.3% |
| Cc1ncc(CO)c(/C=N\Nc2ccc([N+](=O)[O-])cc2[N+](=O)[O-])c1O | -21.4 | 19.2% | 9.7% | -17.7% | 11.3 | 13.9% |
| CCOC1NC(/N=C/c2ccc(OC)cc2)=C(C#N)C1C#N (stereo unspecified) | -29.2 | -6.7% | -49.5% | 12.4% | -28.1 | -35% |
| CC(C)(C)OC(=O)c1cccc(C(=O)OC(C)(C)C)c1 | 0.6 | 41.6% | 32.2% | -9.7% | 39.1 | 17.3% |
| CC(=O)NNC(=S)/N=C\c1c(O)[nH]c(=O)[nH]c1=O | -23.1 | -30.1% | -15.4% | -0.6% | -4 | -9.85% |
| CC(C)(C)OC(=O)N1CCc2c([nH]oc2=O)C1 | -1.25 | -8.55% | -3.5% | -17.6% | 10.6 | -3.8% |
| COC(=O)C1c2ccccc2CC(=O)N1N (stereo unspecified) | -2.7 | -8.5% | -20.6% | 8.25% | 7.05 | 9.15% |
| O=C1CCCC2(c3ccc([N+](=O)[O-])cc3)C1C1C(=O)CCCC12c1ccc([N+](=O)[O-])cc1 (stereo unspecified) | 44 | -0.6% | 14.2% | 12.6% | 5.4 | 5.5% |
| CCOC(=O)Nc1cc2c(c(N)n1)N=C(c1ccc(OC)cc1)CN2 | 33.1 | -6.75% | 24.5% | 30% | 21.5 | 11.2% |
| CC(O)C1OC(n2cnc3c(=O)[nH]cnc32)C(O)C1O (stereo unspecified) | -9.45 | -24.9% | -0.65% | -0.85% | -7.05 | -22.9% |
| NC(=S)CNC(=O)c1ccccc1 | -28.6 | -33.1% | -29.3% | -9.55% | -11.8 | 9.6% |
| Cc1cccc(NC(=O)NC2CCC(CC3CCCCC3)CC2)c1 (stereo unspecified) | 16.7 | 5.8% | 7.2% | -9.6% | -1.55 | 7.65% |
| CCCCCCCC(=O)N(CCCCC)CCCCC | 66.5 | 77.2% (active) | 77.2% (active) | 74% (active) | 66.5 | 66.5% |
| OCC(O)COc1cccc2cccnc12 (stereo unspecified) | 4.75 | -15% | 0.4% | -26.1% | 11.2 | 8.3% |
| CCOC(=O)c1[nH]c(CC(=O)O)c(C(=O)OCC)c1C | -6.8 | 3% | 9% | -44.9% | 3.9 | 5.1% |
| CC(C)=NNC(=S)NC12CC3CC(CC(C3)C1)C2 | 29.4 | 39.3% | 25.1% | -8.7% | 48.7 | 35% |
| O=C1c2[nH]c3ccccc3c2CN1CCc1ccccc1 | -2.4 | -15.9% | 4.7% | -14.5% | -4.45 | -5.1% |
| CC(C)=CCC1=C(OCC(=O)O)C(=O)c2ccccc2C1=O | 30.9 | 1.45% | 12.8% | -2.7% | 20.1 | 23.1% |
| CN(C)C(=O)Nc1ccc(C#N)cc1 | 10.1 | 2.3% | -13.3% | -25.1% | -5.15 | -8.2% |
| CCOC(=O)C(CC)C1=CCCCC1 (stereo unspecified) | -21 | -48.7% | -11.2% | 12.3% | -11.2 | -8.55% |
| O=C(CCc1ccc(O)c(O)c1)NCCc1cc(O)cc(OCc2ccccc2)c1 | 9.45 | -6.65% | -10.6% | -19.1% | -44.3 | -73.5% |

| Structure (SMILES) | growth inhibition [1] [%] | growth inhibition [2] | growth inhibition [3] | growth inhibition [4] | growth inhibition [5] [%] | growth inhibition [6] |
| --- | --- | --- | --- | --- | --- | --- |
| C(#Cc1ccccc1)/C=C/C(=C\c1ccccc1)c1ccccc1 | 6.6 | 4.9% | -4.9% | 11.8% | 20.8 | 33.5% |
| O=NN(CCCl)C(=S)NC1CCCCC1 | 3.25 | -0.15% | 6.35% | 7.2% | -3.6 | 47.8% |
| CC1CCc2c(nc(C#N)c(=N)n2O)C1 (stereo unspecified) | 8.25 | -3.2% | 6.8% | -40.2% | -12.2 | -6.75% |
| COc1ccc(C(=O)C(c2ccc(OCc3ccccc3)cc2)c2ccc(OCc3ccccc3)cc2)cc1 | 5.4 | -35.8% | -6.35% | 26.9% | -25.7 | -5.55% |
| OCN(CO)c1ccc2c(c1)Cc1cc(Cl)ccc1-2 | 0.35 | -24.1% | -2.2% | 22.4% | 13.1 | 12.7% |
| COc1cc(C2SC(N)=Nc3c2c(C)nn3C(=O)c2ccc(Cl)cc2)ccc1O (stereo unspecified) | -36.7 | 15.8% | -9.55% | -30.4% | 16.8 | -10.2% |
| O=C(SCc1ccccc1)C(O)c1ccccc1 (stereo unspecified) | 1.95 | 6.9% | 15.7% | -24.6% | 19.3 | 5.2% |
| CC1COCC(C)N1CC(OCc1ccccc1)c1ccccc1 (stereo unspecified) | -5.7 | -2.2% | -15.4% | -52.2% | -7.9 | -15.5% |
| CNC(=O)OCc1c(COC(=O)NC)c(-c2ccccc2)n(-c2ccccc2)c1C | 24.4 | 27.8% | 44.8% | 37.9% | 22.9 | 88.1% (active) |
| CC(=O)OCC1OC(OC(C)=O)C(N(C)C(C)=O)C(OC(C)=O)C1OC(C)=O (stereo unspecified) | 32.8 | 18.6% | 26.8% | 20.6% | -0.55 | 35.6% |
| Cn1c(=O)c(Br)c(C=O)n(CCO[N+](=O)[O-])c1=O | -8.25 | 32% | 3.85% | 15.6% | 38.6 | -27.6% |
| CC1(C)CNC[C@](C)(OCCCO[C@@]2(C)CNCC(C)(C)NC2=O)C(=O)N1 | -11.4 | -33.5% | -21.2% | 25.6% | 3.95 | -9.45% |
| CCOP(=O)(c1ccccc1)C(C)C (stereo unspecified) | -7.85 | -0.5% | -1.7% | -40% | -0.65 | -0.2% |
| C=CCSc1nc2ccc(NCn3c(=S)sc4cc([N+](=O)[O-])ccc43)cc2s1 | 12.6 | 14.4% | 30.9% | 14% | 3.4 | 31.9% |
| CCOC(=O)c1cc2c([N+](=O)[O-])cccc2[nH]1 | 18.4 | -5.9% | -2.2% | -35.5% | 6.45 | 13.7% |
| CC(C)OP(=O)(OC(C)C)/C(N)=N/Nc1ccc([N+](=O)[O-])cc1 | 25.6 | -0.2% | -5.6% | 2.65% | -3.95 | -7.7% |
| CCCCCCC1(/C=C/c2ccc(Cl)c(Cl)c2)OCCCO1 | 6.15 | 12.2% | 12.6% | -1.55% | 3.2 | 8.1% |
| CC(C)N(C)c1ncnc2c1cnn2C | -1.55 | -2.85% | -3.95% | -14.8% | 1.75 | -14% |
| COc1cc(C)c(O)c(C)c1C | -1.9 | -4.1% | -6.55% | -30.3% | -13.1 | 8.35% |
| CCCC[n+]1cc(C(N)=O)cc2ccccc21 | -3.9 | 7.3% | 3.25% | -44.5% | 5.7 | 9.45% |
